HIF-2a block: blocks HIF-2a reporter activity; 786-0 RCC cells HIF-2a reporter, luciferase luminescence, overnight; inhibition, % at 18.8 µM; 0.72% of 360,000 active;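 active = inhibition of the luminescence signal of 40% or more relative to plate controls, in a single-dose primary screen at 18.75 µM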
KKLEB tox: CF airway cell cytotoxicity counter-screen; KKLEB CF airway cells viability, ATPlite luminescence, overnight; hits give low values; cells stimulated with P. aeruginosa culture filtrate; activity change (cytotoxicity), % at 5 µM; 0.36% of 360,000 active; AID 602141;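 active = corrected activity change at or below -50% at 5 µM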
TROY signal inh: inhibitors of TROY-dependent NF-kB signaling; inhibition, % at 10 µM; 0.98% of 360,000 active; Q293 LMP1-TROYcd NF-kB luciferase reporter, 4 h;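 active = compounds whose plate-normalised and pattern-corrected inhibition of the luciferase reporter signal at the single screening dose is 50% or more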
CF NFkB block: inhibitors of cystic fibrosis induced NF-kB. 0.86% of 360,000 active. inhibition, % at 5 µM. KKLEB NF-kB-GFP reporter, PAF-induced, GFP fluorescence overnight;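 active = at least 50% inhibition at 5 µM, scaled per plate between neutral and stimulator controls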;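 also: PAF is a Pseudomonas aeruginosa culture filtrate used as stimulus; plate controls were PAF-stimulated DMSO wells for no effect and unstimulated DMSO wells for full effect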
Peg3 promoter: reduces Peg3 promoter-driven luciferase expression in HeLa | HeLa PEG-Prom luciferase reporter, luminescence, overnight | inhibition, % at 20 µM | 1.7% of 360,000 active;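 active = inhibition of at least 50% at 20 µM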
TWEAK-Fn14 inh: blocks TWEAK-Fn14 interaction in a reporter cell assay; TWEAK-stimulated Fn14 reporter cells, luciferase luminescence, 8 h; 2% of 360,000 active; AID 1159606; inhibition, % at 10 µM; in the data active = inhibition above about 50%
* hit, by the source's call; nt = no result given. Only some compounds are listed: those with a hit (about 4% of all), similar ones and a draw of the others.

SMILES	HIF-2a block	KKLEB tox	TROY signal inh	CF NFkB block	Peg3 promoter	TWEAK-Fn14 inh
CC1(C(=O)O)CC12c1ccccc1-c1ccccc12 (configuration not stated)	13.0	3.0	6.9	-7.9	-15.2	1.4
O=C(CCCc1ccc(N(CCCl)CCCl)cc1)NCc1ccccc1	-1.2	2.4	12.5	14.6	6.2	2.5
COC(=O)[C@@H]1N=C(c2ccc(OC)cc2)O[C@]12C(=O)N(Cc1ccccc1)c1ccccc12	-2.3	nt	4.1	nt	nt	2.1
Cc1nc2c(=O)n(C)c(=O)nc-2n(C)n1	81.5*	-73.9*	86.3*	76.6*	104.7*	102.3*
Cc1ccc2c(C)c3ccc4ccccc4c3c[n+]2c1	0.2	6.3	-22.5	-125.8	55.3*	-56.8
CCOC(=O)[C@]12Cc3cc(Cl)ccc3[C@H]1N(C1CCCCC1)C(=O)c1cc(OC)ccc12	89.0*	nt	63.1*	nt	nt	101.9*
NNCc1ccccc1	-166.2	5.4	-36.0	-34.6	-72.4	-51.6
Oc1c(Br)c(Br)c(Br)c(Br)c1Br	-38.2	-7.4	71.2*	48.1	48.2	1.6
CCN1CCN(CC(c2ccccc2)c2ccccc2)CC1	10.5	18.8	15.2	-16.9	16.0	7.2
O=C1NC(=O)N(CCc2ccc(F)cc2)C(=O)/C1=C\C=C\c1ccccc1	10.7	-48.4	32.3	89.3*	33.7	97.8*
CC(=O)OC1CC2OC3C=C(C)CCC3(C)C1(C)C21CO1 (configuration not stated)	71.9*	-19.2	83.7*	93.4*	107.8*	98.1*
CSCCC(c1nnnn1-c1c(C)cccc1C)N1CCC(n2c(=O)[nH]c3ccccc32)CC1 (configuration not stated)	-4.9	-26.5	35.5	37.4	18.0	38.2
Cc1cccc(CN2CCN(C(=O)Cc3ccccc3)CC2)c1	17.5	1.0	-5.9	0.7	18.3	-10.0
COc1cc2c(cc1OC)C13CCN4C=C5CCOC6CC(=O)N2C1C6C5CC43 (configuration not stated)	11.6	-3.3	3.9	15.0	-5.3	3.9
Cc1ccc(CN2Cc3ccc(Br)cc3-n3nncc3C2)cc1	-3.1	-2.4	7.1	11.0	-8.2	-8.7
COc1ccc(CC2C(=O)N(c3ccccc3)C(=O)N(c3ccccc3)C2=O)c(OC)c1	-37.7	7.0	-26.8	6.6	-17.8	-6.2
CC(O)C1C=CC=CC(=O)OC2CC3OC4C5OC5(C)C(O)CC4(COC(=O)C(O)C(C)CCO1)C2(C)C31CO1 (configuration not stated)	65.7*	-13.4	85.6*	83.0*	104.9*	99.0*
CCCNC(=O)c1c(N)n(Cc2ccc3c(c2)OCO3)c2nc3ccccc3nc12	11.2	-64.5*	57.5*	51.0*	41.4	30.8
COCCN1C(=O)/C(=C/c2c(OC)cc(OC)cc2OC)C(=O)N(c2ccccc2)C1=O	20.2	5.7	12.9	-26.4	6.6	69.9*
CC(C)=CCc1c(O)cc2c(c1O)C(=O)CC(c1ccc(O)cc1)O2 (configuration not stated)	-41.1	-10.1	51.9*	7.6	3.4	35.5
COc1ccc(Cn2c(N)c(C(=O)NCc3ccco3)c3nc4ccccc4nc32)cc1OC	15.0	-20.9	66.6*	15.3	31.8	18.9
Nc1ncnc2c1ncn2[C@@H]1O[C@H](COP(=O)(O)CP(=O)(O)O)[C@@H](O)[C@H]1O	-26.5	-3.3	0.0	-3.8	-11.2	1.8
NC1CC2CCCCC2CC1(O)c1ccccc1 (configuration not stated)	-2.8	-2.7	-7.6	27.0	-0.6	-0.9
CN1Cc2cnnn2-c2ccccc2C1c1ccccc1 (configuration not stated)	1.6	8.3	11.8	-15.7	-2.1	1.3
CC(C)CNC(=O)c1c(N)n(Cc2ccco2)c2nc3ccccc3nc12	-15.1	-17.7	16.4	10.4	18.2	37.8
SMILES	HIF-2a block	KKLEB tox	TROY signal inh	CF NFkB block	Peg3 promoter	TWEAK-Fn14 inh
CC(C)CNC(=O)c1c(N)n(Cc2ccc3c(c2)OCO3)c2nc3ccccc3nc12	7.4	-18.5	63.2*	17.1	32.1	27.1
CCn1nc(-c2ccccc2)nc2c(=O)n(C)c(=O)nc1-2	17.1	-15.7	-0.7	2.6	8.4	17.9
COC(=O)C1CN(C#N)N(c2ccc(Cl)cc2)C12c1ccccc1-c1ccccc12 (configuration not stated)	90.4*	-102.3*	90.0*	96.9*	108.6*	91.8*
Cc1nc2ccccn2c1P(=S)(c1ccccc1)c1ccccc1	15.5	-8.6	-1.0	24.0	25.1	0.7
COC1CC2C=C(C)C=CC=CC(=O)NC(c3ccccc3)CC=CCCC(O)CC(=O)C2=C1O (configuration not stated)	77.2*	-85.2*	49.9	91.3*	98.1*	60.3*
COc1ccc(-n2nnnc2C(CCSC)N2CCC3(CC2)C(=O)NCN3c2ccccc2)cc1 (configuration not stated)	11.8	-15.9	-10.2	12.3	25.1	0.9
Cc1cccc(C)c1-n1nnnc1C(c1cccc2ccccc12)N1CCC2(CC1)C(=O)NCN2c1ccccc1 (configuration not stated)	14.9	-24.6	-9.1	25.2	30.0	9.2
COC(=O)C1=C(C(=O)OC)SC2(S1)C(C(=O)OC)=C(C(=O)OC)Sc1c2ssc1=O	87.5*	-68.8*	4.7	113.1*	110.8*	58.5*
CCCCNC(=O)c1c(N)n(CCCOC)c2nc3ccccc3nc12	15.1	0.5	25.8	-12.6	13.5	3.7
C[C@]12CCC3C(CC[C@H]4C[C@@H](O)CC[C@]34C)C1CC[C@@H]2OC(=O)[C@H](N)CCCCN (some centres not stated)	16.9	-11.2	9.4	16.8	87.4*	-21.7
CC(C)CCNC(=O)c1c(N)n(Cc2ccc3c(c2)OCO3)c2nc3ccccc3nc12	-2.0	-8.8	59.7*	9.9	45.4	48.7
Cn1c(O)c(C=Nc2ccc(F)cc2)c(=O)[nH]c1=O	7.0	13.4	5.0	-11.4	74.1*	-9.1
COc1ccc(NC2Oc3cc4c(cc3C(c3cc(OC)c(OC)c(OC)c3)C2C)OCO4)cc1 (configuration not stated)	25.1	-23.6	19.9	37.8	-20.2	24.2
COCCOC(=O)c1c(N)n(Cc2ccc(OC)cc2)c2nc3ccccc3nc12	6.5	-13.9	60.6*	5.0	4.4	38.5
Oc1c(Br)cc(Br)cc1Br	1.4	2.9	14.4	-8.4	1.7	6.2
COc1ccc2[nH]c(C)c(CCNCc3cn(C)c4ccccc34)c2c1	8.6	-19.4	7.3	39.4	87.1*	12.8
O=C1NC(=O)C(=Cc2c(Cl)cccc2Cl)C(=O)N1	26.0	-37.6	19.4	58.8*	14.7	9.9
COC(=O)c1c(N)n(Cc2ccc(OC)cc2)c2nc3ccccc3nc12	-15.8	0.5	46.2	3.4	7.3	34.8
Nc1c(C(=O)NCC2CCCO2)c2nc3ccccc3nc2n1Cc1ccco1 (configuration not stated)	27.1	-4.9	6.3	1.3	28.9	17.7

Compound activity deposited in PubChem by Sanford-Burnham Center for Chemical Genomics.
